SRC3 inh = SRC3 coactivator transcriptional activity inhibitors, primary screen, cell-based, luminescence; Nuclear receptor coactivator 3 (Homo sapiens), Q9Y6Q9; HEK293 GAL4-SRC3 luciferase reporter; inhibition, % at 3.6 µM; actives 0.17% (n = 360,000);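 active = inhibition above a per-campaign cutoff, the mean of all compounds plus 3 SD, cut at about 60% in these data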;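 also: higher means less SRC3-driven luciferase light from the GAL4 reporter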
NR5A2 inv ag = LRH-1 (NR5A2) inverse agonists, primary screen, cell-based, luminescence, HEK293T, StAR-luciferase reporter; inhibition, % at 3.6 µM; LRH-1 transfected, 24 h; AID 602396, 2012; Nuclear receptor subfamily 5 group A member 2 (Homo sapiens), O00482; actives 0.13% (n = 360,000);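 active = inhibition above the mean inhibition of all tested compounds plus 3 SD, cut at about 73% in these data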
NCOA1 inh = SRC1 coactivator transcriptional activity inhibitors, primary screen, cell-based, luminescence. Nuclear receptor coactivator 1 (Homo sapiens), Q15788. inhibition, % at 3.6 µM. actives 0.12% (n = 360,000). HEK293 GAL4-SRC1 luciferase reporter;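 active = inhibition above the campaign mean plus 3 SD, with each screening campaign given its own cutoff, cut at about 60% in these data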
NR2F2 inh = NR2F2 transcriptional activity inhibitors, primary screen, cell-based, luciferase reporter, HEK293T, luminescence | COUP transcription factor 2 (Homo sapiens), P24468 | HEK293T NGFI-A luciferase reporter | inhibition, % at 8.6 µM | actives 0.7% (n = 370,000);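 active = inhibition above a per-plate cutoff, mean inhibition of test wells between control levels plus 3 SD, cut at about 38% in these data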;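 also: cells cotransfected with COUP-TFII expression vector driving the NGFI-A reporter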
GalR3 antagonist = GalR3 antagonists in HEK293 cells, primary screen, cell-based, fluorescence readout; AID 651719, 2012; HEK293 GalR3-CNG cAMP membrane potential fluorescence; galR3 body fused to GalR1 C-terminus; Galanin receptor type 3 (Homo sapiens), O60755; inhibition, % at 3 µM; actives 0.44% (n = 360,000);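 active = inhibition above the screen-wide average plus 3 SD, cut at about 13% in these data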;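 also: forskolin and galanin both at EC90 stimulate the cells; cAMP rise reported by CNG channel membrane potential dye signal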
SRC2 inh = inhibition of GAL4-SRC2 driven luciferase reporter, primary screen, SRC2 inhibitor project, cell-based, luminescence | Nuclear receptor coactivator 2 (Homo sapiens), Q15596 | HEK293 GAL4-SRC2 luciferase reporter | inhibition, % at 9 µM | actives 0.17% (n = 370,000);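 active = inhibition above the mean inhibition of all tested compounds plus 3 SD, set per campaign, cut at about 52% in these data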
Target sequence (Q15596 whole entry, looked up, the tested form may be a part): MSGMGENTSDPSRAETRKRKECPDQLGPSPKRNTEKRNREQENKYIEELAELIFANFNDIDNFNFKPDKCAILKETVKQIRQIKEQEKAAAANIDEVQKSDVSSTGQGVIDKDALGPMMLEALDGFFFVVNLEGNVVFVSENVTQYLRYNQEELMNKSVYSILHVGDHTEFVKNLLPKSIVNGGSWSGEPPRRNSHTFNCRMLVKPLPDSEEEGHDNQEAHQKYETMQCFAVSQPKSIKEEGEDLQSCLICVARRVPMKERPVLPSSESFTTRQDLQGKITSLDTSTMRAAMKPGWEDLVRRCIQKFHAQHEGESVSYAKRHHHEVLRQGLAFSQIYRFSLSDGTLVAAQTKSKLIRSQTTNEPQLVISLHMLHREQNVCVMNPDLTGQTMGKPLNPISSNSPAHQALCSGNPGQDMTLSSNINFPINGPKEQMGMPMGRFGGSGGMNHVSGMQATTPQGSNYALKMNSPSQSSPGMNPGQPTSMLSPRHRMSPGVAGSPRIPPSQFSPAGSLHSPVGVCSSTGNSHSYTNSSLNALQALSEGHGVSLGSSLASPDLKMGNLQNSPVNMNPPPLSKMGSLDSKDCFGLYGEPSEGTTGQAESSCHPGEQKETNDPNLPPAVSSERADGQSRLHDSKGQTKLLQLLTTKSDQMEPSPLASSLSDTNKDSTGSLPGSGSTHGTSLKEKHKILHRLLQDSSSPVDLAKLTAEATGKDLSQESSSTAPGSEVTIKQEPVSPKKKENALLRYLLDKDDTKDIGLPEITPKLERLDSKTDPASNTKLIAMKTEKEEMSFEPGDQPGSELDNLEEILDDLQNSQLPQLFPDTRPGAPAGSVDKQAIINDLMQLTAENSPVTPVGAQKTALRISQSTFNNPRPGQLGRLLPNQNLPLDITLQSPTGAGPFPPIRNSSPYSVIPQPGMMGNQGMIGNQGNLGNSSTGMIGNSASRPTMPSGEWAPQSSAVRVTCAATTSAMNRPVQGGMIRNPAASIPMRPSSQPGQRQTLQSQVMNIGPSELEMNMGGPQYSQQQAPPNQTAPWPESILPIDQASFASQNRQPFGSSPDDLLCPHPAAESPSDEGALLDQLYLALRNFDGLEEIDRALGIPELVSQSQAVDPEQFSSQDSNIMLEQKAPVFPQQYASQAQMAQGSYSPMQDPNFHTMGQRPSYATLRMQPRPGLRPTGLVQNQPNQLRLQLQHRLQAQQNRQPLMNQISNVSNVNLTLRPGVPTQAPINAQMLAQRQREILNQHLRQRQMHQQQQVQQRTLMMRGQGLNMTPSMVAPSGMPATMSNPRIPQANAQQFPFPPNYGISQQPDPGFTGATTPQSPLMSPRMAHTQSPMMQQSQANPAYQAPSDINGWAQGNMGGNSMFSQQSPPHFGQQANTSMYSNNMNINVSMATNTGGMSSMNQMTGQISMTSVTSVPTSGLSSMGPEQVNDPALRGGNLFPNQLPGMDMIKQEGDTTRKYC
Gal4-VP16 ctr = Gal4-VP16 luciferase reporter inhibitors, counter-screen for COUP-TFII antagonist project, cell-based, luminescence, HEK293. shares compounds with NR2F2 inh. inhibition, % at 8.5 µM. actives 25% (n = 2,500); in the data active = inhibition above about 13%
COUP-TFII conf = NR2F2 transcriptional activity inhibitors, confirmation, cell-based, luciferase reporter, HEK293, triplicate; shares compounds with NR2F2 inh; HEK293 NGFI-A luciferase reporter, luminescence; inhibition, % at 8.5 µM; actives 45% (n = 2,500);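 active = mean inhibition over three repeats above a set limit taken from the earlier primary screen, cut at about 38% in these data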
Each line names hits and unclear results; the compound was inactive in the other large screens (follow-up assays come after a bar, where shown). Most compounds without a hit are left out; they make up all but 1.1% or so of the library.

COc1cccc(N2CCN(C(=O)c3ccc(CSc4nc5ccncc5[nH]4)cc3)CC2)c1	NR2F2 inh 42.0 | Gal4-VP16 ctr inactive | COUP-TFII conf inactive
O=C(CN1CCc2onc(-c3cccc(-n4cc(CO)nn4)c3)c2C1=O)N1CCOCC1	none (no result: SRC3 inh, NR5A2 inv ag, NCOA1 inh, GalR3 antagonist)
CC(C)CNC(=O)OCc1cn(Cc2cc(F)cc(F)c2)nn1	none (no result: SRC3 inh, NR5A2 inv ag, NCOA1 inh, GalR3 antagonist)
Cc1c(CCC(=O)N[C@@H](CC(C)C)C(=O)O)c(=O)oc2cc3oc4c(c3cc12)CCCC4	NR2F2 inh 45.9 | Gal4-VP16 ctr 21.3 | COUP-TFII conf inactive
CN(C)c1ccc(/C=C/c2cccc[n+]2[O-])cc1	none
COC(=O)[C@H](CC(C)C)N(CCCc1cn(Cc2ccccc2)nn1)S(=O)(=O)c1ccccc1Br	none (no result: SRC3 inh, NR5A2 inv ag, NCOA1 inh, GalR3 antagonist)
Cc1ccc(-c2csc(=Nc3cccnc3)n2CCCN2CCCC2=O)cc1C	none
Cc1cc(=O)[nH]c2c(C)cc(S(=O)(=O)NCc3ccccc3)cc12	none
CCN1CCCCC(NC(=O)c2cc(OC)c(OC)c(OC)c2)C1=O (stereo unspecified)	none (no result: SRC3 inh, NR5A2 inv ag, NCOA1 inh, GalR3 antagonist)
O=C1c2cccc(OCC(=O)N3CCCc4ccccc43)c2CCN1Cc1cccnc1	NR2F2 inh 39.8 | Gal4-VP16 ctr inactive | COUP-TFII conf inactive
CCn1cc([N+](=O)[O-])c(C(=O)N2N=C(c3ccc(O)c(OC)c3)CC2c2ccccc2O)n1 (stereo unspecified)	none
CCCOc1ccc(/C=N/NC(=S)Nc2ccccc2[N+](=O)[O-])c(O)c1	NR2F2 inh 73, SRC2 inh 52 (no result: SRC3 inh, NR5A2 inv ag, NCOA1 inh) | Gal4-VP16 ctr 73 | COUP-TFII conf 83
N#CCC[C@@H]1CC[C@]2(CCCN(S(=O)(=O)c3ccccc3)C2)O1	none (no result: SRC3 inh, NR5A2 inv ag, NCOA1 inh, GalR3 antagonist)
CCOC(=O)c1cnc(-n2nc(C)cc2C)nc1NCCc1ccccc1	NR2F2 inh 48.0 | Gal4-VP16 ctr inactive | COUP-TFII conf inactive
Cc1cc(C(F)(F)F)n(-c2nc(C(=O)O)cs2)n1	none
Cc1c(C(C)NC(=O)c2cc(COc3cccc4cnccc34)on2)cnn1C (stereo unspecified)	NR2F2 inh 55.5 | Gal4-VP16 ctr inactive | COUP-TFII conf 41.8
COC(=O)c1ccc(C(=O)N2CCCC(Nc3ccc(C(C)C)cc3)C2)cc1 (stereo unspecified)	none
O=C(Nc1cccc(S(=O)(=O)NC2=NCCC2)c1)c1ccccc1	none
CC(C)(C)c1ccc2c(c1)OC(C(=O)N/N=C/c1ccc[nH]1)CO2 (stereo unspecified)	NR2F2 inh 47.0 (no result: SRC3 inh, NR5A2 inv ag, NCOA1 inh, GalR3 antagonist, SRC2 inh) | Gal4-VP16 ctr inactive | COUP-TFII conf 39.9
Cc1nc2cc(-c3ccccc3)sc2c(=O)n1N	none
CC[C@H](C)[C@@H]1NC(=O)[C@@H](CC(C)C)NC(=O)[C@H](C(C)C)NC(=O)[C@H]2CSSC[C@H](NC1=O)C(=O)N2	SRC3 inh 95, NR5A2 inv ag 103, NCOA1 inh 96, NR2F2 inh 106, SRC2 inh 94 | Gal4-VP16 ctr 96 | COUP-TFII conf 112
CC1(C(=O)Nc2ccc3c(c2)OCO3)CCN1C(=O)Cc1ccc(-c2ccccc2)cc1 (stereo unspecified)	NR2F2 inh 43 | Gal4-VP16 ctr inactive | COUP-TFII conf inactive
CC(C)(C)c1ccc(C(=O)Nc2ccc(NC(=O)C(=O)O)cc2)o1	NR2F2 inh 42, SRC2 inh 59 | Gal4-VP16 ctr inactive | COUP-TFII conf inactive
CC(C)(C)c1ccc(Oc2ccc(N)cn2)cc1	NR2F2 inh 78, SRC2 inh 86 | Gal4-VP16 ctr 76 | COUP-TFII conf 67
CS(=O)(=O)N(CCC#N)Cc1ccc(/C=C2\C(=O)Nc3ccccc32)o1	NR2F2 inh 37.5 | Gal4-VP16 ctr inactive | COUP-TFII conf inactive
COc1ccc(S[C@]2(C(=O)N3CCOCC3)CC(=O)N(C(=O)C3CC3)[C@@H]2c2ccc(OC)cc2)cc1	none (no result: SRC3 inh, NR5A2 inv ag, NCOA1 inh, GalR3 antagonist)
